The source of these data is PubChem BioAssay (NCATS).

Results filed as inconclusive are left out. Activity calls are given as the source filed them. The call rests on the fitted dose curve; in most records, active means well fitted cell-killing curve with a large enough effect; inconclusive means small, poorly fitted or top-dose-only effect, or effect the other way; inactive means no such curve, though single readings can be large or run the other way. Non-standard residues stand in square brackets, D forms with d. Residues, ends and D or L forms follow the SMILES beside them. *: point of attachment. Nva = CCC[C@H](N)C(=O)O; Cbz = O=C(OCc1ccccc1)*
Potency means the concentration at half of the fitted maximal effect.

The assay in a line: Quantitative High-Throughput drug screen in 47 multiple myeloma cell lines against the NCATS MIPE library collection: MM1S_ATCC cell viability assay (AID 1918980). Further: nearly all actives have a fitted effect of over 45% in size. Particulars: MM1S myeloma viability, CellTiter-Glo ATP luminescence, 48 h; series mostly up to 45.8 µM. From the text:
PI: Beverly A. Mock Ph.D.
Laboratory of Cancer Biology and Genetics,
Center for Cancer Research, National Cancer Institute,
National Institute of Health, Bethesda, Maryland
Drug resistance and disease progression are common in multiple myeloma (MM) patients, underscoring the need for new therapeutic combinations. […] We hypothesized that effective combinations would reduce MYC expression and enhance p16 activity. […] These preclinical data identify potentially useful drug combinations for evaluation in drug-resistant MM and reveal potential mechanisms of combined drug sensitivity.
Described herein is the primary MIPE qHTS used to cherrypick compounds. Validated compounds were then further tested for potential synergistic activiy.
[1] Peat TJ, Gaikwad SM, Dubois W, Gyabaah-Kessie N, Zhang S, Gorjifard S, Phyo Z, Andres M, Hughitt VK, Simpson RM, Miller MA, Girvin AT, Taylor A, Williams D, D'Antonio N, Zhang Y, Rajagopalan A, Flietner E, Wilson K, Zhang X, Shinn P, Klumpp-Thomas C, McKnight C, Itkin Z, Chen L, Kazandijian D, Zhang J, Michalowski AM, Simmons JK, Keats J, Thomas CJ, Mock BA. Drug combinations identified by high-throughput screening promote cell cycle transition and upregulate Smad pathways in myeloma. Cancer Lett. 2023 Aug 1;568:216284. doi: 10.1016/j.canlet.2023.216284. Epub 2023 Jun 24. PMID: 37356470; PMCID: PMC10408729.
SEQUENCE No. (e.g., 1, 2, 3, etc.); […] (e.g., Cells, Incubation, Reagent, etc.); VALUE and DESCRIPTION.
1; Cells; 5 uL; white, solid bottom 1536-well Greiner assay plate.
2; Compounds; 23 nL; Kalypsis pin tool (Wako USA) equipped with a 1536-well pin head to transfer to the assay plates.
3; Incubation; 48 hours; 37C incubation.
4; Reagent;5uL; CellTiter Glo (Promega).
5; Detector; 425V; Luminescence; Viewlux PerkinElmer.
NOTES (numbers refer to Sequence numbers above)
1. The cell-based screening methods employed in this study were like those previously published. Briefly, the corresponding myeloma cell lines were screened in 1,536-well plates with 500 cells, 5-uL per well for inhibition of cell viability (assessed by measuring ATP levels with CellTiterGlo).
2. NCATS MIPE 4.0 library of approved and investigational drugs were added using the Kalypsis pin tool. Wells treated with DMSO only for 100% viability and media only for 0% viability were used as controls.
3. The assay plates were covered and incubated for 48 hours in a 37C, 5% CO2 incubator with controlled humidity.
4. After 48 hours, CellTilter-GloTM luminescent substrate mix (Promega) reagent was added to the assay plate and plates we incubated for 5 min at room temperature.
5. Signal was measured as median relative luminescence units on a ViewLux (PerkinElmer) multiplate reader.
[1] Heske CM, Davis MI, Baumgart JT, Wilson K, Gormally MV, Chen L, Zhang X, Ceribelli M, Duveau DY, Guha R, Ferrer M, Arnaldez FI, Ji J, Tran HL, Zhang Y, Mendoza A, Helman LJ, Thomas CJ. Matrix Screen Identifies Synergistic Combination of PARP Inhibitors and Nicotinamide Phosphoribosyltransferase (NAMPT) Inhibitors in Ewing Sarcoma. Clin Cancer Res. 2017 Dec 1;23(23):7301-7311. doi: 10.1158/1078-0432.CCR-17-1121. Epub 2017 Sep 12. PMID: 28899971; PMCID: PMC6636827.
For orientation: Cellular ATP, detected with luciferase, serves as a proxy for viable cell number.
Consider `COC[C@H](NC(=O)c1cnc(C)s1)C(=O)N[C@@H](COC)C(=O)N[C@@H](Cc1ccccc1)C(=O)[C@@]1(C)CO1`, for which the Potency was 59 nM (active).

In the case of `C[C@H](NCc1ccc(OCc2cccc(F)c2)cc1)C(N)=O`, the Potency was 9350 nM (active).

In the case of `COc1cc(C)c(C=CC(C)=CC=CC(C)=CC(=O)O)c(C)c1C`, the Potency result is “inactive”.

Consider `CC(C)N1[N]C(=C2C=c3cc(O)ccc3=N2)c2c(N)ncnc21`, for which the Potency is 469 nM (active).

On to `C=CC(=O)Nc1cc(NC(=O)c2ccc(C)c(NC(=O)c3ccno3)c2)cc(C(F)(F)F)c1`, for which the Potency is 16600 nM (active).

In the case of `CC(C)[C@H](CO)Nc1nc(Nc2cccc(Cl)c2)c2ncn(C(C)C)c2n1`, the Potency is 5900 nM (active).

`Cc1cnc(Nc2ccc(CN3CCOCC3)cc2)nc1Nc1cccc(S(=O)(=O)NC(C)(C)C)c1`: the Potency is 5900 nM (active).

On to `NC(=O)c1ncn([C@@H]2O[C@H](CO)[C@@H](O)[C@@H]2O)c1O`, for which the Potency entry was “inactive”.

For the compound `Cn1cnc(=N)c2[nH]cnc21`, the Potency is 93.5 nM (active).

Turning to `Cc1ncc(-c2ccnc(Nc3ccc(S(C)(=O)=O)cc3)n2)n1C(C)C`, the Potency was 2640 nM (active).

Turning to `CN(C)CCN1C(=O)c2cccc3cc(N)cc(c23)C1=O`, the Potency was 14800 nM (active).

On to `CN(C)CC[C@H](c1ccc(Cl)cc1)c1ccccn1`, for which the Potency is 16600 nM (active).

Turning to `Cc1ccc([N+](=O)[O-])cc1S(=O)(=O)N(C)N=Cc1cnc2ccc(Br)cn12`, the Potency was 29.6 nM (active).

Take `CN1[C@H]2CC(OC(=O)[C@@H](CO)c3ccccc3)C[C@H]1[C@H]1O[C@H]12` (stereo not given in full): the Potency result is “inactive”.

With `Cc1noc(-c2ccc(CSCCC(=O)O)cc2)c1NC(=O)OC(C)c1ccccc1Cl` (stereo not given), the Potency entry is “inactive”.

With `CC(=O)[C@]1(O)Cc2c(O)c3c(c(O)c2[C@@H](O[C@H]2C[C@H](N)[C@@H](O)[C@H](C)O2)C1)C(=O)c1ccccc1C3=O`, the Potency was 16.6 nM (active).

`O=C(O)c1ccc(Nc2ncc3c(n2)-c2ccc(Cl)cc2C(c2c(F)cccc2F)=NC3)cc1`: the Potency is 18700 nM (active).

On to `CCC[C@@H](C=O)NC(=O)[C@H](CC(C)C)NC(=O)[C@H](CC(C)C)NC(=O)OCc1ccccc1` (Cbz-Leu-Leu-[Nva]-aldehyde), for which the Potency is 418 nM (active).

For `C[C@H](NCc1ccc2c(c1)nc(NC(=O)c1ccc(-c3cn[nH]c3)s1)n2CCc1ccccc1)C(C)(C)C`, the Potency is 1660 nM (active).

On to `OCCNC1CCCc2c1[nH]c1ccc(-c3ccccc3)cc21` (stereo not given), for which the Potency is 20900 nM (active).

For the compound `C[C@H]1[C@@H](OC(=O)CCC(=O)O)O[C@@H]2O[C@@]3(C)CC[C@@H]4[C@H](C)CC[C@@H]1[C@@]24OO3`, the Potency was 18700 nM (active).

On to `COc1ccc2c(c1OC)C(=O)OC2[C@H]1c2c(cc3c(c2OC)OCO3)CCN1C` (stereo not given in full), for which the Potency was 332 nM (active).

On to `C[C@H](NC(=O)C(C#N)=Cc1cccc(Br)n1)c1ccccc1`, for which the Potency was 8330 nM (active).

In the case of `O=C(C=Cc1ccc(CN(CCO)CCc2c[nH]c3ccccc23)cc1)NO`, the Potency is 105 nM (active).

As for `COC(=O)C=CC(=O)OC`, the Potency was 1660 nM (active).

Consider `CCCNS(=O)(=O)Nc1ncnc(OCCOc2ncc(Br)cn2)c1-c1ccc(Br)cc1`, for which the Potency entry was “inactive”.

Take `OCC(O)C(O)C(O)CO` (stereo not given): the Potency result is “inactive”.

For the compound `CCn1c(=O)c2c(nc(C=Cc3ccc(OC)c(OC)c3)n2C)n(CC)c1=O`, the Potency is 26400 nM (active).

With `COc1cc(C(=O)NC2CCN(C)CC2)ccc1Nc1ncc2c(n1)N(C1CCCC1)CCC(=O)N2C(C)C`, the Potency was 1050 nM (active).

Regarding `NC(=O)c1cccc(-c2cccc(OC(=O)NC3CCCCC3)c2)c1`, the Potency result was “inactive”.

As to `Cc1ccc(O)c(C(CCN(C(C)C)C(C)C)c2ccccc2)c1` (stereo not given), the Potency result was “inactive”.

`COc1cc(OC)cc(-c2ccc3ncc4ccc(=O)n(-c5ccc(N6CCNCC6)c(C(F)(F)F)c5)c4c3c2)c1`: the Potency is 3320 nM (active).

Regarding `COc1ccc(CCC(=O)c2c(O)cc(O[C@@H]3O[C@H](CO)[C@@H](O)[C@H](O)[C@@H]3O[C@@H]3O[C@@H](C)[C@H](O)[C@@H](O)[C@@H]3O)cc2O)cc1O`, the Potency was 9350 nM (active).

For `CCOC(=O)[C@H](CCc1ccccc1)N[C@@H](C)C(=O)N1[C@@H](C(=O)O)C[C@H]2CCC[C@@H]21`, the Potency was 2640 nM (active).

Regarding `N#Cc1c(C2CCNCC2)cc(-c2c(O)cccc2OCC2CC2)nc1N`, the Potency is 16600 nM (active).

On to `O=C1NC(=O)C(=Cc2ccc3nccc(-c4ccncc4)c3c2)S1`, for which the Potency was 118 nM (active).

In the case of `CCc1cnn2c(NCc3ccc[n+]([O-])c3)cc(N3CCCC[C@@H]3CCO)nc12`, the Potency is 20.9 nM (active).

On to `FC(F)c1nc2ccccc2n1-c1nc(N2CCOCC2)nc(N2CCOCC2)n1`, for which the Potency is 590 nM (active).

Turning to `COc1cc(C[C@@H](CO)[C@H](CO)Cc2ccc(O)c(OC)c2)ccc1O`, the Potency was 372 nM (active).

As to `COc1cc(O)c2c(c1)C1OC1C[C@H](O)[C@H](O)C(=O)C=CC[C@H](C)OC2=O` (stereo not given in full), the Potency was 2960 nM (active).
